Test results as given in PubChem BioAssay AID1159606 (Sanford-Burnham Center for Chemical Genomics, 2016).
The campaign covered roughly 360,000 compounds. About 7,300 (2%) were called active. The sample holds actives, similar compounds and a random draw of the others, so the mix is not that of the screen. Cut-off read from the data, not from the text of the source: active = inhibition above about 50%; inactive = the rest.

Test: blockers of TWEAK-induced Fn14 reporter activity – luciferase reporter cells, uHTS, primary screen (AID 1159606)
Details: TWEAK-stimulated Fn14 reporter cells, luciferase luminescence, 8 h; at 10 µM; stronger effect = higher value

Q: Which inhibition does the source give for CCOc1ccccc1-c1cc(C(=O)N2CCOCC2)c2ccccc2n1 here?
A: Its inhibition is -5.73% (inactive).

Q: Which inhibition does the source give for Cc1ccc(CS(=O)(=O)c2ncc(Cl)c(C(=O)Nc3nnc(C)s3)n2)cc1 here?
A: Its inhibition is 96.5% (active).

Q: With COc1ccccc1-n1nnnc1S(=O)(=O)Cc1ccc(Cl)cc1 as the molecule, how does the inhibition read?
A: The inhibition was 102% (active).

Q: With CCN(C(=O)CSc1nnnn1-c1ccccc1OC)C1CCS(=O)(=O)C1 (stereo not given) as the molecule, how does the inhibition read?
A: The inhibition was 3.05% (inactive).

Q: For CC(Nc1ccc([N+](=O)[O-])cc1[N+](=O)[O-])c1ccccc1 (stereo not given), which inhibition is on record?
A: Its inhibition is -18.4% (inactive).

Q: With Cc1cccnc1CCNC(=O)C1CCC(=O)N(Cc2cccc(F)c2)C1 (stereo not given) as the molecule, how does the inhibition read?
A: Its inhibition is -10.1% (inactive).

Q: Which inhibition does the source give for O=C(CSc1ncnc2scc(-c3ccccc3)c12)NCc1ccc2c(c1)OCO2 here?
A: Its inhibition is 27.4% (inactive).

Q: With COc1ccc(NC(=O)CN(C)C(=O)CNC(=O)C2CCCCC2)cc1 as the molecule, how does the inhibition read?
A: Its inhibition is -2.69% (inactive).

Q: Which inhibition does the source give for C[C@H]1[C@H]2c3nc4ccccc4n3C[C@H]1ON2C1CCCCC1 here?
A: Its inhibition is -8.66% (inactive).

Q: With CC(=O)c1ccc(NC(=S)N(Cc2ccccc2)C(C)C2CC2)cc1 (stereo not given) as the molecule, how does the inhibition read?
A: The inhibition was 11.1% (inactive).

Q: Which inhibition does the source give for Nc1cccc(OCCCCCOc2cccc(N)c2)c1 here?
A: The inhibition was -9.63% (inactive).

Q: With COc1ccc(S(=O)(=O)N2CCCCC2)cc1C(=O)NC1CCS(=O)(=O)C1 (stereo not given) as the molecule, how does the inhibition read?
A: The inhibition was 4.36% (inactive).

Q: For O=C(c1[nH]ncc1-c1ccc(Cl)cc1)C1CO1 (stereo not given), which inhibition is on record?
A: Its inhibition is 66.5% (active).

Q: Which inhibition does the source give for O=C(NCCC1=CCCCC1)c1ccc(Cl)c([N+](=O)[O-])c1 here?
A: The inhibition was -14.2% (inactive).

Q: Which inhibition does the source give for O=S1(=O)CC(N2CCSCC2)CN1Cc1cn(Cc2cccc(Cl)c2)nn1 (stereo not given) here?
A: The inhibition was 0.68% (inactive).

Q: For Cc1ncoc1C(=O)N1CCCC(C(=O)c2ccc3c4c(cccc24)CC3)C1 (stereo not given), which inhibition is on record?
A: Its inhibition is -10.9% (inactive).

Q: With CC(C)C(NC(=O)C1CCC(C(C)(C)C)CC1)C(=O)NCCCN1CCCCC1 (stereo not given) as the molecule, how does the inhibition read?
A: Its inhibition is -11.2% (inactive).

Q: With O=C(Nc1cccc(NC(=O)N2CCN(c3ccccc3)CC2)c1)N1CCN(c2ccccc2)CC1 as the molecule, how does the inhibition read?
A: The inhibition was 86.3% (active).

Q: With CC(C)CCOc1ccc(C(=O)C[N+]2(C)CCOCC2)cc1 as the molecule, how does the inhibition read?
A: The inhibition was -7.15% (inactive).

Q: Which inhibition does the source give for Cn1c(N)c(C(=O)COC(=O)c2ccccc2NCc2ccco2)c(=O)n(C)c1=O here?
A: Its inhibition is 22.6% (inactive).

Q: Which inhibition does the source give for CC1(C)CC(=O)c2cnc3nc4ccccc4n3c2C1 here?
A: Its inhibition is 6.24% (inactive).

Q: With CCN(CC)CCOc1ccc2c(c1)C(=NNC(=O)c1ccccn1)c1cc(OCCN(CC)CC)ccc1-2 as the molecule, how does the inhibition read?
A: Its inhibition is -85.7% (inactive).

Q: With CCCCOC(=O)Nc1sc2nc(C)cc(C)c2c1-n1cccc1 as the molecule, how does the inhibition read?
A: The inhibition was 0.84% (inactive).

Q: Which inhibition does the source give for O=C(CN(C(=O)c1csnn1)c1cccc(F)c1)NCc1ccc(F)cc1 here?
A: Its inhibition is 0.95% (inactive).

Q: For COc1ccc2c(c1)c(=Cc1ccc(N(C)C)cc1)c1cc(-c3ccccc3)[n+](C)n12, which inhibition is on record?
A: Its inhibition is 100% (active).

Q: For Cc1nn(-c2ccccc2)c(C)c1NC(=O)CCl, which inhibition is on record?
A: The inhibition was 6.77% (inactive).

Q: Which inhibition does the source give for COc1cccc(CNC(=O)[C@@H]2CCCN2C(=O)[C@@H]2CCCN2C(=O)c2ccccc2)c1 here?
A: The inhibition was 17.3% (inactive).

Q: Which inhibition does the source give for CS(=O)(=O)/C(C#N)=C/c1cccn1S(=O)(=O)c1ccc([N+](=O)[O-])cc1 here?
A: Its inhibition is -15.1% (inactive).

Q: With Cc1c(Br)c([N+](=O)[O-])nn1CC(=O)N1CCN(Cc2ccccc2)CC1 as the molecule, how does the inhibition read?
A: The inhibition was -4.42% (inactive).

Q: Which inhibition does the source give for CC(OC(=O)CNC(=O)c1ccc(Cl)c([N+](=O)[O-])c1)C(=O)NCc1ccco1 (stereo not given) here?
A: The inhibition was -16.1% (inactive).

Q: For O=[N+]([O-])c1ccc(CN2CC(N3CCC(c4ccccc4)CC3)CS2(=O)=O)cc1 (stereo not given), which inhibition is on record?
A: Its inhibition is -12.9% (inactive).

Q: With Cc1cccc(C)c1-n1nnnc1C1(C)CCC(=O)N1CCOc1ccccc1 (stereo not given) as the molecule, how does the inhibition read?
A: Its inhibition is -0.09% (inactive).

Q: For Cc1ccc(-c2c(C)n([O-])c3c([n+]2=O)CCC3)cc1, which inhibition is on record?
A: Its inhibition is 19% (inactive).

Q: For CC(C)Oc1ccc(/C=C(\NC(=O)/C=C/c2ccco2)C(=O)NCCc2nc3ccccc3[nH]2)cc1, which inhibition is on record?
A: Its inhibition is 13.7% (inactive).

Q: With Cc1c(CCC(=O)O)c(=O)oc2cc(OCc3ccc(Br)cc3)ccc12 as the molecule, how does the inhibition read?
A: The inhibition was 6.88% (inactive).

Q: With CCCCCCCCCCOC(=O)Cn1c(COc2ccc(C)cc2)[n+](C)c2ccccc21 as the molecule, how does the inhibition read?
A: Its inhibition is 76.3% (active).

Q: For CC[C@@H]1CC2=C(C(=O)OC(C)(C)O2)[C@@H](CC)O1, which inhibition is on record?
A: Its inhibition is 1.77% (inactive).

Q: Which inhibition does the source give for Cc1ccc(-c2ccc(CN3C(C)C(=O)N(Cc4cn(CCC5OCCCO5)nn4)CCS3(=O)=O)cc2)cc1 (stereo not given) here?
A: Its inhibition is 5.69% (inactive).

Q: With O=C(NCC(c1ccco1)N1CCc2ccccc2C1)c1ccccc1Cl (stereo not given) as the molecule, how does the inhibition read?
A: The inhibition was -3.94% (inactive).

Q: For CC(=O)c1ccc(NC(=O)C(C)N(C)CC(=O)Nc2ccccc2Cl)cc1 (stereo not given), which inhibition is on record?
A: Its inhibition is -3.04% (inactive).

Q: Which inhibition does the source give for COc1ccc(C(O)c2nc(-c3ccc(OC)nc3)cs2)cc1 (stereo not given) here?
A: The inhibition was -2.94% (inactive).

Q: Which inhibition does the source give for Cc1ccc(N(CC(=O)Nc2cc(C)cc(C)c2)S(=O)(=O)c2cccc3nonc23)cc1 here?
A: Its inhibition is 9.38% (inactive).

Q: For CC(Oc1ccc2c(-c3ccccc3)cc(=O)oc2c1)C(=O)NC(Cc1c[nH]c2ccccc12)C(=O)O (stereo not given), which inhibition is on record?
A: The inhibition was -2.3% (inactive).

Q: For COC(=O)[C@]12CCCCC=C1N(Cc1ccco1)C(=O)[C@H](CC(=O)NCCCCc1ccccc1)C2, which inhibition is on record?
A: Its inhibition is 16.9% (inactive).

Q: With Cc1ccc(OCCCC(=O)Nc2ccc3c(c2)OCCO3)cc1 as the molecule, how does the inhibition read?
A: Its inhibition is 63.9% (active).

Q: With CC1=NN(/C(=N\c2nnc(C)s2)Nc2ccccc2)[C@H](c2ccc(C)cc2)S1 as the molecule, how does the inhibition read?
A: Its inhibition is -7.27% (inactive).

Q: Which inhibition does the source give for O=C(CN1C(=O)/C(=C\c2ccccc2F)SC1=S)Nc1nc2ccccc2s1 here?
A: The inhibition was 29.6% (inactive).

Q: For Cc1ccc(NC(=O)Nc2ccc3oc(C)nc3c2)cc1, which inhibition is on record?
A: The inhibition was -4.94% (inactive).

Q: With CCOC(=O)N1CCN(C(=O)Cn2cnc3ccccc3c2=O)CC1 as the molecule, how does the inhibition read?
A: Its inhibition is -13.1% (inactive).

Q: Which inhibition does the source give for C=C1C(=O)OC2C1CCC(C)=CCCC1(C)OC21 (stereo not given) here?
A: The inhibition was 81.5% (active).

Q: Which inhibition does the source give for C=CC1=C(C(=O)O)N2C(=O)[C@@H](NC(=O)/C(=N\OCC(=O)O)c3csc(N)n3)[C@H]2SC1 here?
A: The inhibition was 14.2% (inactive).

Q: With O=C(NCC(=O)N1CCN(c2ccccc2F)CC1)c1cccs1 as the molecule, how does the inhibition read?
A: Its inhibition is -8.04% (inactive).

Q: For O=C(Nc1ccc(NC(=O)c2cccs2)cn1)c1ccco1, which inhibition is on record?
A: Its inhibition is 57.4% (active).

Q: For COc1ccccc1N1CCN(C(=O)CCS(=O)(=O)c2ccc3c(c2)NC(=O)C(C)S3)CC1 (stereo not given), which inhibition is on record?
A: The inhibition was 21.7% (inactive).

Q: Which inhibition does the source give for COc1cccc2c1C(=O)c1c(O)c3c(c(O)c1C2=O)CC(O)(C(C)=NNC(=O)c1ccc(Cl)c(Cl)c1)CC3OC1CC(N)C(O)C(C)O1 (stereo not given) here?
A: Its inhibition is 100% (active).
